mHTT CaM bind = disrupts binding of mutant huntingtin to calmodulin; P42858; AlphaScreen His-mHTT/GST-CaM binding, luminescence; inhibition, % at 15 µM; 3.6% of 190,000 active; AID 1671202
Pf apPOL inh = Pf-apPOL DNA polymerase inhibition | Recombinant Pf-apPOL, molecular beacon fluorescence, 1.5 h | inhibition, % at 10 µM | 0.25% of 210,000 active | AID 1794808
Of the large screens only hits and unclear results are named; the others gave an inactive call; ! = a repeat was not active. This is one part of a sample in which hits are shown more often than they occur. Rule as the data show it: active = inhibition above about 50%; inactive = the rest.

CC1(C)CC(=O)C2=C(C1)Nc1nc(-c3cccc(Cl)c3)nn1C2c1ccc2c(c1)OCO2 (centres undefined)	mHTT CaM bind 61
CCc1ccc(-n2[nH]c3c(cnc4ccc(C(=O)NC(C)C)cc43)c2=O)cc1	none
Cc1ccc(N=C2NC(=O)C(CC(=O)Nc3ccccc3)S2)cc1 (centres undefined)	none
COc1ccccc1N1CCN(C(=O)c2nn(-c3ccc(F)cc3)cc2OC)CC1	mHTT CaM bind 68
COc1ccc(C2=NN(CN3C(=O)C(=O)c4ccccc43)C(c3ccccc3Cl)C2)cc1 (centres undefined)	mHTT CaM bind 76
CCc1cccc(NC(=O)C2CCN(c3cc(=O)n(C)c(=O)n3C)CC2)c1	mHTT CaM bind 66
O=C(NCc1ccccc1)c1ccc2c(c1)NC(=O)C1CCCN21 (centres undefined)	none
C=CCSc1nnc2c(n1)OC(c1ccc(OC)cc1)N(C(C)=O)c1ccccc1-2 (centres undefined)	none
Cc1cc(-c2nnc(NC(=O)c3ccn(C)n3)o2)c(C)o1	mHTT CaM bind 68
COc1ccccc1C(=O)N1CCCN(c2cc(-c3ccccc3)[nH]n2)CC1	mHTT CaM bind 57
Clc1ccc(C2CC(c3cccs3)n3nnnc3N2)cc1 (centres undefined)	none
CC1=C(C(=O)Nc2cccc(C(F)(F)F)c2)C2(CCCCC2)OC1=O	none
CCOc1cc(-c2cc(OC)c3c(C)oc(C)c3c(=O)c2)ccc1O	none
Cc1cc(C)c2c(-n3cccc3)c(C(=O)NCCO)sc2n1	none
COCC(=O)N1CCCc2ccc(NC(=O)c3cc(-c4ccco4)on3)cc21	none
CCCN1C(=O)S/C(=C/c2cn(CC(=O)N3CCOCC3)c3ccccc23)C1=O	none
Brc1ccc(C2CC(c3ccccc3)n3nnnc3N2)cc1 (centres undefined)	none
COc1ccc(/C=C2\SC(=O)N(CN3CCCCC3)C2=O)c(OC)c1	none
Nc1nc2ccccc2n1CCOc1ccc(Br)cc1	mHTT CaM bind 73
COc1ccc(C2CC(=O)c3c(O)cc(O)cc3O2)cc1O (centres undefined)	none (no result: mHTT CaM bind)
CCOc1ccc(NC(=O)C2CCN(c3cc(C(=O)N4CCCC4)ccn3)CC2)cc1	none
Cc1nnc(N2C(=O)C(O)=C(C(=O)c3ccco3)C2c2ccccc2F)s1 (centres undefined)	mHTT CaM bind 57
C=C1CCN([C@H](C(=O)NCc2ccc(Cl)c(Cl)c2)C(C)C)S(=O)(=O)c2ccccc21	mHTT CaM bind 73.5
O=C1OC(/C=C/c2ccc(Cl)cc2Cl)=NC/1=C\c1ccc([N+](=O)[O-])cc1	none
O=C(Nc1ccc2nsnc2c1)NC1CC1	none
O=[N+]([O-])c1cccc(C=Nc2cc(Cl)ccc2O)c1	mHTT CaM bind 59
CC(C)C1C(=O)N(Cc2cn(CCC3OCCO3)nn2)CCS(=O)(=O)N1Cc1ccc(-c2cccc(N(C)C)c2)cc1 (centres undefined)	mHTT CaM bind 67.7
Cc1ccc2nc(NC(=O)/C=C/c3ccccc3)sc2c1	none
COc1ccc(Oc2c(C)oc3c(CN4CCN(CCO)CC4)c(O)ccc3c2=O)cc1	none
CC(C)(Oc1ccc(Cl)cc1)C(=O)NCC1(c2ccccc2)CCOCC1	none
CCc1ccc(CNC(=O)C(=O)Nc2cccc(OC)c2)cc1	none
COc1ccc(CN2C(=O)NC(=O)/C(=C/c3cc4c(cc3[N+](=O)[O-])OCO4)C2=O)cc1	none
O=C(NCc1cccc(F)c1)C1CCN(c2cncnc2N2CCCCC2)CC1	none
C=C1CCN([C@@H](CC(C)C)C(=O)NCc2ccc(Cl)c(Cl)c2)S(=O)(=O)c2ccccc21	mHTT CaM bind 99.0
Oc1ccc(/C=N\Nc2nncn2/N=C\c2ccc(O)c(O)c2)cc1O	none (no result: Pf apPOL inh)
O=C1CSC(c2cccc(Br)c2)N1c1cccc(F)c1 (centres undefined)	none
Cc1cccc(NC(=O)c2cc3cc(Cl)cc(Cl)c3oc2=N)c1	none
CC1(C)C(C=C(Cl)Cl)C1C(=O)Nc1ccccc1Cl (centres undefined)	none
O=C(Nc1ccc(N2CCCCC2)cc1)c1ccccc1	none (no result: mHTT CaM bind)
Cc1cccc(CNC(=O)c2nn(C)c3c2CN(C(=O)c2ccc(Cl)cc2)CC3)c1	mHTT CaM bind 64
Cc1cc(-c2nnc(NC(=O)c3ccc4c(c3)OCCO4)o2)c(C)o1	none
Cc1ccc(S(=O)(=O)N(CCC#N)Cc2cccnc2)cc1	none (no result: mHTT CaM bind)
CC(C)(C)NC(=O)Cn1nnc(-c2ccc3c(c2)OCO3)n1	none
Cc1nc(-c2nnc(NC(=O)CCSc3ccccc3)o2)cs1	none
COc1ccc(OCc2noc(CNC(=O)c3ccccc3C(F)(F)F)n2)cc1	none
Cc1nc(C(=O)NCc2ccc(N3CCCCC3)cc2)c(C)n1C1CCN(C)CC1	none
Cc1cccc(CNC(=O)c2nn(C)c3c2CN(C(=O)c2c(F)cccc2F)CC3)c1	none
Cc1nc2c(C(=O)NC3CCCC3)cnn2c(C)c1Cc1ccc(Cl)cc1	none
COc1nn(C)cc1C(=O)Nc1nnc(-c2csc(C)n2)o1	mHTT CaM bind 58
CCOc1ccc(CNC(=O)c2cc(NC(C)=O)cc3nc(C)ccc23)cc1	none
COc1ccc(-c2noc(C3CCN(CC(=O)Nc4ccc5c(c4)OCO5)CC3)n2)cc1	none
CCCCSc1nnc2c(n1)OC(c1ccncc1)Nc1ccccc1-2 (centres undefined)	none
O=C(c1ccc2nc(N3C(=O)CCC3=O)sc2c1)N(CCO)c1ccccc1	none
N=c1c2c(-c3ccccc3)c(-c3ccccc3)n(Cc3ccco3)c2ncn1Cc1ccco1	mHTT CaM bind 99
COc1ccccc1-c1nc(C2CCN(C(=O)c3cccc(F)c3)CC2)no1	none
CCn1cc2c3c(cccc31)CN(C(=O)Nc1cccc(F)c1C)CC2	none
COc1ccc(C)cc1NS(=O)(=O)CC(C)C	none
NC1=NC(c2ccc(Cl)cc2)=CC(c2ccc(F)cc2)S1 (centres undefined)	mHTT CaM bind 68 (no result: Pf apPOL inh)
COCCNc1nc(SCc2ccccc2Cl)nc2ccccc12	mHTT CaM bind 58
CCCC(=O)N1CCCC(c2ccnc(Nc3ccc(F)cc3)n2)C1 (centres undefined)	none
Cc1ccccc1C(=O)Nc1cc2cc([N+](=O)[O-])ccc2oc1=O	none
Cc1cccc(NC(=O)N2CC3CCCN3c3ccccc32)c1 (centres undefined)	mHTT CaM bind 74
CCn1cc2c3c(cccc31)CN(C(=O)Cc1ccc(F)cc1)CC2	mHTT CaM bind 64
O=c1c(-c2ccccc2)c(O)nc2ccccn12	none (no result: mHTT CaM bind)
COc1cc(C)c(C(C)C)cc1S(=O)(=O)n1ccnc1C	none
O=C(O)CCCN1C(=O)C(=CC=Cc2ccccc2)SC1=S	none
O=C(CSc1nnnn1-c1ccc(C(=O)O)cc1)Nc1ccccc1	none
O=C1/C(=C/c2cc([N+](=O)[O-])c(Cl)cc2Cl)Sc2ccccc21	none
O=C(Nc1cc(Cl)cc(Cl)c1)c1ccc(F)c(S(=O)(=O)NC2CCCC2)c1	mHTT CaM bind 54
COc1ccc(NC(=O)N2CCc3c(c(COc4ccc(F)cc4)nn3C)C2)cc1F	none
COc1cccc(-c2noc(C3CCCN3C(=O)NCc3ccc(F)cc3)n2)c1 (centres undefined)	mHTT CaM bind 76
Cc1nc2ccccc2c(=O)n1Cc1ccco1	none
COc1ccccc1C(=O)N1CCCC(c2ccnc(Nc3ccccc3C)n2)C1 (centres undefined)	mHTT CaM bind 52.0
COc1ccccc1C1CCN(Cc2cn[nH]c2-c2ccc(F)cc2)CC1	none (no result: mHTT CaM bind)
CCc1ccc(S(=O)(=O)N=C2C=C(Nc3ccccc3)C(=O)c3ccccc32)cc1	mHTT CaM bind 93
C(=Nc1cccnc1)c1c[nH]c2ccccc12	none (no result: Pf apPOL inh)
Cc1ccccc1-n1c(O)c(C2=c3cc(Br)ccc3=NC2=O)sc1=O	mHTT CaM bind 63
O=[N+]([O-])c1cc2cccnc2c2ncccc12	mHTT CaM bind 100 (no result: Pf apPOL inh)
Cc1ccc(NC(=O)C2CCC(N3C(=O)c4ccccc4C3=O)CC2)cc1Cl (centres undefined)	none
O=C(CSc1n[nH]c(-c2ccncc2)n1)c1ccc(F)cc1	none

Screens: PubChem, University of Kansas High Throughput Screening Laboratory
